Assay outcomes (PubChem)
In the library only some 8.1% were active in any assay of this set; here they are far more common.
ELG1 DNA repair: inhibitors of ELG1-dependent DNA repair in HEK293T cells | 330,000 compounds, 2.3% hits | HEK293T ELG1-luciferase reporter, luminescence, 16 h; DNA damage induced by 5-fluorouridine | Potency, µM (doses to about 46.1 µM), for inactives: at the highest dose activity change, negative = inhibition, usual class: inhibitors; further: on the % scale 0 is the no-effect control and ±100 the full control effect; nearly all actives have a fitted effect of over 55% in size
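Luminescence from the luciferase reporter, measured 30 min after ONE-Glo reagent at room temperature, was the read-out. Beforehand, 2,000 cells per well were exposed for 16 hr at 37 °C to 5-fluorouridine together with compound or vehicle.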
MCF10A rereplic: inducers of DNA re-replication in MCF 10A breast cells; MCF 10A DNA re-replication, Hoechst nuclear intensity, 48 h; Potency, µM (series often up to 46.1 µM), for the others: at the highest dose activity, positive = re-replication, usual class: activators; 350,000 compounds, 2.9% hits; AID 624296; further: % of control where 0% means no effect; nearly all actives have a fitted effect of over 50% in size
KB-3-1 tox: KB-3-1 parental cell cytotoxicity | 400,000 compounds, 1.4% hits | KB-3-1 viability, CellTiter-Glo ATP luminescence, 72 h | Potency, µM (doses to about 46.1 µM), usual class: cytotoxic; further: on the % scale 0 is the no-effect control and ±100 the full control effect; nearly all actives have a fitted effect of over 60% in size
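KB-3-1 cells, DMEM (no phenol red) + 10% FBS; compound by pin transfer, 72 h, 37 °C. Readout: CellTiter-Glo luminescence after 10 min. Data normalized, curve-fitted.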
SW480 rerep: inducers of DNA re-replication in SW480 colon cancer cells. 340,000 compounds, 1.8% hits. SW480 DNA re-replication, Hoechst DNA content imaging, 48 h. Potency, µM (top dose mostly 46.1 µM), without a hit: at the top dose re-replication activation, hits mostly activators; further: % of control where 0% means no effect; nearly all actives have a fitted effect of over 55% in size
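SW480 cells exposed to compounds for 48 hr at 37 C, 5% CO2, then Hoechst-stained 40 min. Nuclear DNA content imaged by fluorescence scanning (405 nm excitation, 500-530 nm emission); re-replication scored as increased high-intensity nuclei.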
KB-V1 cytotox: kills drug-selected multidrug resistant KB-V1 cells | Potency, µM (series often up to 46.1 µM), hits mostly cytotoxic | KB-V1 MDR cells viability, CellTiter-Glo, 72 h | 400,000 compounds, 3.4% hits | AID 1347076; further: on the % scale 0 is the no-effect control and ±100 the full control effect; nearly all actives have a fitted effect of over 60% in size
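KB-V1, DMEM (no phenol red) + 10% FBS; cpd pin-transferred, titration series; 72 h, 37 degrees C; CellTiter-Glo, luminescence. Data normalized, curve-fit.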
The depositor's hits bear a star; i = inactive; ? = inconclusive; . = not tested or not shown; ! = a repeat was not active; [ ] = remark or other dose. The call rests on the fitted dose curve; in most records, active means well fitted curve in the direction sought with a large enough effect; inconclusive means small, poorly fitted or top-dose-only effect, or another doubt; inactive means no such curve, though single readings can be large; an effect the other way counts as inactive or inconclusive. Potency means the concentration at half of the fitted maximal effect.

SMILES	ELG1 DNA repair	MCF10A rereplic	KB-3-1 tox	SW480 rerep	KB-V1 cytotox
COc1cc(CNc2ccc(C)c(C)c2)cc(OC)c1OC	?	16.4µM*	i	8.2µM*	?
CC(Oc1ccc(Br)cc1)C(=O)NC1CCN(Cc2ccccc2)CC1 (stereo unspecified)	?	24.1%	?	19.7%	?
CC1CN(c2nc3ccccn3c(=O)c2C=O)CC(C)O1 (stereo unspecified)	8.7%	?	i	-10.8%	i
CCn1c(N2CCN(S(=O)(=O)c3ccc(OC)cc3)CC2)nc2ccccc21	?	-2.4%	i	5.7%	13µM*
COCc1ccc(C(=O)N2CCCC(Nc3ccc(C(C)C)cc3)C2)o1 (stereo unspecified)	-4.9%	1.0%	.	-3.9%	.
CCOc1cc(-n2cnnn2)c(OCC)cc1NC(=O)c1cnccn1	5.8%	4.9%	i	1.4%	i
COc1ccc(Cl)cc1NC(=O)CN1CCC(n2nnc3cc(C)ccc32)CC1	20.6µM*	?	i	0.4%	i
Cc1ccc(SC2=C[C@@]3(O)CC[C@@H](O)[C@@](Sc4ccc(C)cc4)(C2=O)[C@H]3O)cc1	.	.	?	.	16.4µM*
COc1cc2c(cc1OC)C(C)N(C(=O)Nc1ccc(F)cc1)CC2 (stereo unspecified)	?	?	13µM*	?	11.6µM*
COc1ccc(Nc2nc(N)c(C(=O)c3ccc(F)cc3)s2)cc1	?	2.59µM*	?	4.11µM*	1.3µM*
CCCCN(CC)CCCn1cnc2c([nH]c3ccc(Cl)cc32)c1=O	.	.	i	.	i
Cn1cnnc1SCC(=O)Nc1ncc(C(F)(F)F)cc1Cl	12.4%	1.9%	?	0.4%	i
O=C(Oc1c(Cl)cc(Cl)c2cccnc12)c1cccc([N+](=O)[O-])c1	-17.3%	10.3µM*	14.6µM*	?	i
Cc1[nH]c2ccccc2c1/C=C/c1nc2ccccc2c(=O)n1-c1ccc([N+](=O)[O-])cc1	?	11.4%	i	-4.4%	?
O=C(Nc1ccc(F)cc1)N(Cc1ccco1)Cc1cc2cc3c(cc2[nH]c1=O)OCO3	23.1µM*	18.4µM*	i	4.9%	i
C=CCc1c(O)c(CC)cc2c(C)cc(=O)oc12	4.3%	4.5%	i	11.6µM*	i
CC(C)c1ccc(/C=C/C(=O)Nc2nc3ccc([N+](=O)[O-])cc3s2)cc1	10.1%	-3.5%	i	-13.8%	i
O=C(O)C1OC(C(=O)O)C(C(=O)O)C1C(=O)O (stereo unspecified)	.	0.2%	i	-3.1%	i
Cc1sc2ncn(CC(=O)NC3CCCCC3)c(=O)c2c1C	16.9%	-3.0%	i	3.7%	i
COc1ccccc1-c1nnc(Nc2nc3c(OC)cccc3s2)o1	?	?	0.411µM*	2.31µM*	?
Cc1c(C(=O)O)sc2nc(-c3cccs3)cc(C(F)(F)F)c12	-17.7%	15.6%	i	-16.6%	i
CCC(CC)c1nnc(NC(=O)c2cc([N+](=O)[O-])ccc2N2CCOCC2)s1	-26.6%	?	i	-5.9%	i
Cc1ccc(SC[C@H](c2ccccc2)N2CCN(CCc3ccccc3)CCC2=O)cc1	22.6%	8.2µM*	i	0.4%	i
COc1ccc(CNC(=O)CCCn2c(SCC#N)nc3cc4c(cc3c2=O)OCO4)cc1	23.1µM*	-0.2%	i	3.2%	i
CCc1ccc(CN(C)C(=O)c2cc(COc3cccc4cnccc34)on2)cc1	?	20.6µM*	?	-9.5%	i
SMILES	ELG1 DNA repair	MCF10A rereplic	KB-3-1 tox	SW480 rerep	KB-V1 cytotox
COc1ccccc1Nc1nc(N)nc(-c2cc3ccccc3o2)n1	-0.1%	?	i	?	?
CCC(=O)N1c2ccc(S(=O)(=O)N3CCCCCC3)cc2CC1C (stereo unspecified)	.	.	i	.	i
CCOC(=O)N1CCN(Cc2nc3cc([N+](=O)[O-])ccc3n2C(C)C)CC1	.	.	i	.	?
O=S(=O)(Cc1cc(Cl)nc(-c2ccccc2)n1)c1ccccc1	5.2%	20.6µM*	i	?	i
Cc1c(C(=O)N2CCC(c3nc4ccccc4s3)CC2)oc2ccc(Cl)cc12	.	.	i	.	i
Cc1cc(=O)[nH]c2c1c(C)nn2C1CCOC(C)(C)C1 (stereo unspecified)	-2.7%	-6.0%	i	6.51µM*	i
O=c1c2c3c(sc2nc(NCCO)n1Cc1ccco1)CCCCC3	?	?	i	-1.8%	i
COc1cc(-c2nc(-c3ccc(NC(=O)c4ccc5c(c4)OCO5)cc3)no2)cc(OC)c1OC	?	9.2µM*	i	?	i
COc1ccc(CC(=O)Nc2nnc(CC(C)C)s2)cc1S(=O)(=O)N1CCOCC1	-2.5%	-2.6%	i	-5.7%	i
O=c1[nH]c2c(-c3nc(-c4ccc(F)cc4)cs3)c(O)cn2c2ccc(Br)cc12	.	.	i	.	i
Cc1ccc(C(C)C)cc1OCC(=O)NCCCn1ccnc1	-1.5%	1.46µM*	i	17.0%	i
COc1ccc(C(=O)C(=O)N2CCC(c3ccccc3)CC2)cn1	.	.	i	.	?
O=C1CC(N2CCN(C/C=C/c3ccccc3)CC2)C(=O)N1Cc1ccc(N2CCCC2=O)cc1 (stereo unspecified)	?	7.7%	?	-0.7%	10.3µM*
CC(=O)c1ccc(Oc2ncnc(N)c2[N+](=O)[O-])cc1	13.4%	4.11µM*	?	-0.7%	?
Cc1c(/C=N/NC(=O)CNc2ccccc2)c2ccccn2c1C(=O)c1ccncc1	18.4µM*	1.5%	i	-4.2%	i
O=C(NCCN1CCC(n2c(=O)[nH]c3ccccc32)CC1)c1cccc(Cl)c1	.	.	i	.	?
O=C(C1=C[C@H](c2ccc3c(c2)OCO3)C[C@H](OCCCCO)O1)N1CCN(Cc2ccc3c(c2)OCO3)CC1	?	-2.2%	i	6.6%	i
COc1ccc(S(=O)(=O)N2CCCCCC2)cc1C(=O)NCc1cccs1	-0.4%	2.9%	i	0.3%	8.2µM*
Cc1ccc(S(=O)(=O)N2CCn3cccc3C2C)cc1 (stereo unspecified)	7.9%	?	i	2.2%	13µM*
CCOC(=O)c1c(-c2cccs2)csc1NC(=O)CNCCN1CCOCC1	-10.5%	.	.	.	.
Cc1ccc(-c2nnc(Nc3ccc4c(c3)OCO4)c3ccccc23)cc1S(N)(=O)=O	16.4µM*	-2.8%	i	1.7%	i
CCCn1c(=O)n(C)c(=O)c2c(SCC(=O)Nc3cc(C)on3)nc(C(C)(C)C)nc21	8.2µM*	?	?	-2.7%	i
Cn1nc(C(F)(F)F)c(/C=N/OC(=O)c2ccccc2)c1SCc1ccccc1Cl	?	18.4µM*	?	16.4µM*	11.6µM*
